Records with an inconclusive call do not appear. Values without a mark were called inactive. Calls of active or inactive are those of the source. Unless noted, the call rests on the fitted dose curve; in most records, active means well fitted curve in the direction sought with a large enough effect; inconclusive means small, poorly fitted or top-dose-only effect, or another doubt; inactive means no such curve, though single readings can be large; an effect the other way counts as inactive or inconclusive.

For experiment [1], the target named is Cytochrome P450 1A2 (Homo sapiens) (UniProt P05177). Description: p450-cyp1a2 (AID 410; calls by dose curve; further: potency means the concentration at half of the fitted maximal effect). The gist of the method:
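Human CYP1A2 (20nM) demethylated Luciferin-ME at its Km (100uM) in 100mM KPO4. After 10 min compound preincubation, NADPH regeneration ran the reaction 60 min at room temperature. Luciferin was read by luminescence, normalized to 57 uM furafylline.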

The target of experiment [2] is Cytochrome P450 2C9 (Homo sapiens) (UniProt P11712). Kind of experiment: qHTS Assay for Inhibitors and Substrates of Cytochrome P450 2C9 (AID 883). Further: nearly all actives have a fitted effect of over 60% in size. The gist of the method:
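A luminogenic readout tracked human CYP2C9 (10nM) converting deoxyluciferin (100uM, at KM) in 25mM KPO4 during 60 min at 37C with regenerated NADPH. Values normalized to 57uM sulphaphenazole as complete inhibition.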
On the technique in general: In qHTS, concentration-response curves come from the screen itself.

Experiment [3] has as its target Cytochrome P450 2C19 (Homo sapiens) (UniProt P33261). Description: qHTS Assay for Inhibitors and Substrates of Cytochrome P450 2C19 (AID 899). Further: nearly all actives have a fitted effect of over 60% in size. Further: potency means the concentration at half of the fitted maximal effect. The gist of the method:
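NADPH-dependent conversion of Luciferin-H EGE (10uM, at KM) by 5nM enzyme in 50mM KPO4, 60 min at 37C following 10 min compound preincubation. Stopped with luciferin detection buffer; luminescence read after 20 min.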

Experiment [4] in a line: S16 Schwann cell PMP22 intronic element firefly luciferase assay (AID 624032). Further: nearly all actives have a fitted effect of over 30% in size. In short, it runs like this:
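Rat S16 Schwann cells stably carrying a PMP22 intronic element-driven Fluc reporter were seeded overnight, then exposed to compounds for 24 h at 37 °C. Luminescence was normalized to PTC124 (positive control) and DMSO (0% activity).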

Experiment [5] deals with CP194. Description: qHTS profiling for inhibitors of Plasmodium falciparum proliferation (AID 504749). Further: nearly all actives have a fitted effect of over 60% in size. Further: potency means the concentration at half of the fitted maximal effect. As to conditions: P. falciparum in erythrocytes, SYBR Green DNA, 72 h; series mostly up to 12.8 µM. The gist of the method: (§1)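 P. falciparum-infected erythrocytes (0.3% parasitemia, 2.5% hematocrit final) were exposed to compounds for 72 h at 37 C in 5% CO2, then lysed with SYBR Green buffer overnight at room temperature; parasite DNA fluorescence was normalized to artemisinin and DMSO controls.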

In experiment [6] the test system is CP203. The experiment is described as above. As to conditions: P. falciparum in erythrocytes, SYBR Green DNA, 72 h; series mostly up to 12.8 µM. The gist of the method:
as §1

The subject of experiment [7] is CP215. The description is as above. To be noted: P. falciparum in erythrocytes, SYBR Green DNA, 72 h; series mostly up to 12.8 µM. The gist of the method: as §1
In experiment [8] the test system is CP265. Described as above. As to conditions: P. falciparum in erythrocytes, SYBR Green DNA, 72 h; series mostly up to 12.8 µM. In short, it runs like this: as §1
Experiment [9] has as its system CP268. Described as above. As to conditions: P. falciparum in erythrocytes, SYBR Green DNA, 72 h; series mostly up to 12.8 µM. The gist of the method: as §1
Experiment [10] deals with CP335. Described as above. As to conditions: P. falciparum in erythrocytes, SYBR Green DNA, 72 h; series mostly up to 12.8 µM. In short, it runs like this: as §1
In experiment [11] the test system is P94_40. The experiment is described as above. As to conditions: P. falciparum in erythrocytes, SYBR Green DNA, 72 h; series mostly up to 12.8 µM. In short, it runs like this: as §1
The test system of experiment [12] is PC26. The description is as above. As to conditions: P. falciparum in erythrocytes, SYBR Green DNA, 72 h; series mostly up to 12.8 µM. The gist of the method:
as §1

Experiment [13] deals with 7G8. The experiment is described as above. As to conditions: P. falciparum in erythrocytes, SYBR Green DNA, 72 h; series mostly up to 12.8 µM. In short, it runs like this: as §1
Experiment [14] deals with DIV17. The description is as above. As to conditions: P. falciparum in erythrocytes, SYBR Green DNA, 72 h; series mostly up to 12.8 µM. The gist of the method:
as §1

Experiment [15] concerns the target Cytochrome P450 2D6 (Homo sapiens) (UniProt P10635). Description: qHTS Assay for Inhibitors and Substrates of Cytochrome P450 2D6 (AID 891). In short, it runs like this: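 Human CYP2D6 (5 nM) with 30 uM Luciferin-ME EGE (at Km) in 100 mM KPO4, compound preincubated 10 min, then NADPH regeneration system for 60 min at room temperature. Luciferin read by luminescence; normalized to 1.43 uM quinidine.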

The test system of experiment [16] is DFO2036. Kind of experiment: qHTS profiling for inhibitors of Plasmodium falciparum proliferation (AID 504749). Further: nearly all actives have a fitted effect of over 60% in size. Further: potency means the concentration at half of the fitted maximal effect. To be noted: P. falciparum in erythrocytes, SYBR Green DNA, 72 h; series mostly up to 12.8 µM. In short, it runs like this: as §1
Experiment [17] deals with TAB109. Described as above. As to conditions: P. falciparum in erythrocytes, SYBR Green DNA, 72 h; series mostly up to 12.8 µM. The gist of the method:
as §1

Experiment [18] concerns GB4. The experiment is described as above. To be noted: P. falciparum in erythrocytes, SYBR Green DNA, 72 h; series mostly up to 12.8 µM. The gist of the method:
as §1

Sequence of Cytochrome P450 1A2 (Homo sapiens) (P05177 whole entry, looked up): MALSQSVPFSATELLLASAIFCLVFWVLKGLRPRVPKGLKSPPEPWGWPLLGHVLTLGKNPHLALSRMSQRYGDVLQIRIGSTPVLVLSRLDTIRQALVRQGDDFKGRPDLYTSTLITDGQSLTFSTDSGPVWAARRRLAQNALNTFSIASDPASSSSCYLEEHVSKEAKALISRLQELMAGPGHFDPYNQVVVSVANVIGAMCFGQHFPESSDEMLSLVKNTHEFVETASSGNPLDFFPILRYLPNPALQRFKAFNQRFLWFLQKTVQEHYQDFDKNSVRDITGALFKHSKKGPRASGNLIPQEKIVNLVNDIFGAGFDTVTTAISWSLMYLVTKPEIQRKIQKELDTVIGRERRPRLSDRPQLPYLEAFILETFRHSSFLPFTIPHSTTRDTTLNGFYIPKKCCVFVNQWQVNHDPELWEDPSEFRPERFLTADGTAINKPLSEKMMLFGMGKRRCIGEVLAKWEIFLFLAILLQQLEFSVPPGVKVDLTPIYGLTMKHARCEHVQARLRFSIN
Sequence of Cytochrome P450 2C19 (Homo sapiens) (P33261 whole entry, looked up): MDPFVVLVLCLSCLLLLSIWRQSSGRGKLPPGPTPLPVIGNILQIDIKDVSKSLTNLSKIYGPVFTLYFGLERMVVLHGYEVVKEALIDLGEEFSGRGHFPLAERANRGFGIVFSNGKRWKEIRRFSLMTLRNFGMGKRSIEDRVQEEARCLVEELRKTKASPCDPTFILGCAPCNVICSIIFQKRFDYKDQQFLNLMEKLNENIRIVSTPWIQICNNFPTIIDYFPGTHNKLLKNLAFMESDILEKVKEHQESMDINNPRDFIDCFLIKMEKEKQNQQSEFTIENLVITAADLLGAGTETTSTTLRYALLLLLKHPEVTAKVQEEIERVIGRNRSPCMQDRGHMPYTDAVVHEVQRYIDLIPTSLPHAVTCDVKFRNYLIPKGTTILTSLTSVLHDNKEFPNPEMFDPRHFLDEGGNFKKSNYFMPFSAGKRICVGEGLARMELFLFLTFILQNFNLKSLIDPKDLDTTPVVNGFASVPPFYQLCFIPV
Sequence of Cytochrome P450 2C9 (Homo sapiens) (P11712 whole entry, looked up): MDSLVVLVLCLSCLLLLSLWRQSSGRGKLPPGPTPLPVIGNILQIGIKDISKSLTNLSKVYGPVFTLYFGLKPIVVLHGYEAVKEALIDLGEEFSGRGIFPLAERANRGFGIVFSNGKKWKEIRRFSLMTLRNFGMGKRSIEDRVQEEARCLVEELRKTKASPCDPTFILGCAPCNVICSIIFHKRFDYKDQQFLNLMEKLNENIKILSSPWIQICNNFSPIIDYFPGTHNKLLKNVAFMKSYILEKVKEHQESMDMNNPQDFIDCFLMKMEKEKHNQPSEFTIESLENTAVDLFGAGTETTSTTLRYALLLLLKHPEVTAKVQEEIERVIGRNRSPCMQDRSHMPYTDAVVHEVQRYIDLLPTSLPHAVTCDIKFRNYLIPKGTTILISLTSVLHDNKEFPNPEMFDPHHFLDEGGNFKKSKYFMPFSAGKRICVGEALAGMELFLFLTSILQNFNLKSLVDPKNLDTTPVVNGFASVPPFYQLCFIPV
Sequence of Cytochrome P450 2D6 (Homo sapiens) (P10635 whole entry, looked up): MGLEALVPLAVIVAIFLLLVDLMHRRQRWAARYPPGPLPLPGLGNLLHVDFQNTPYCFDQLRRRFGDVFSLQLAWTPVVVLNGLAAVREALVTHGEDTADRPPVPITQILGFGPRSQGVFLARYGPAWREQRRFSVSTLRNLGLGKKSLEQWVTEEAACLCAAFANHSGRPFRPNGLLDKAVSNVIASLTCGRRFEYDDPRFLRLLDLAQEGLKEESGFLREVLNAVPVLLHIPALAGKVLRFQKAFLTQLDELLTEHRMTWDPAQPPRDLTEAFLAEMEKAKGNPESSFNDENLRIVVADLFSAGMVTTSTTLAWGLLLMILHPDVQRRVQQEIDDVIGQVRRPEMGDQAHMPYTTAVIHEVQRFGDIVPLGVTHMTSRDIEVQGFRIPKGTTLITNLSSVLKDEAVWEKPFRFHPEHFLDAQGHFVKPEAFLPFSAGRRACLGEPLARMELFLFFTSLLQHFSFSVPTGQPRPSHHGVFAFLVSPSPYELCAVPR

With `C[C@@H]1C[C@H](OC(=O)[C@@H](O)c2ccccc2)CC(C)(C)N1C`, the Potency entry in experiment [1] is “inactive”.
For the compound `C[C@@]1(O)CCOC(=O)C1`, the Potency result in [1], in experiment [2] and in experiment [3] was “inactive” each time.
As to `C[C@H]1CS(=O)(=O)CCN1/N=C\c1ccc([N+](=O)[O-])o1`, the Potency result in experiment [4], in experiment [5], in experiment [6], in experiment [7], in experiment [8] and in [9] was “inactive” throughout. Also, the Potency result in [10], in experiment [11] and in [12] was “inactive” throughout.
Regarding `C=C1c2c(Cl)ccc(O)c2C(O)=C2C(=O)[C@@]3(O)C(O)=C(C(N)=O)C(=O)[C@@H](N(C)C)[C@@H]3[C@@H](O)[C@H]12`, the Potency entry in experiment [4], in [6], in [7], in experiment [8], in [9] and in experiment [14] was “inactive” each time. Further, the Potency entry in experiment [11] is “inactive”. Moreover, in [13], the Potency was 3160 nM (active).
Take `CN(C/C=C\c1ccccc1)Cc1cccc2ccccc12`: the Potency in experiment [1] was 2000 nM (active); in experiment [15], 251 nM (active); in [3], 501 nM (active). Moreover, the Potency entry in experiment [6], in experiment [7], in [8], in experiment [9], in experiment [10] and in [16] was “inactive” throughout. The Potency entry in [14], in experiment [11], in experiment [12] and in experiment [17] was “inactive” in each case.
For `c1ccc2c(c1)CCCc1cc(NCCN3CCOCC3)nnc1-2`, the Potency result in experiment [1] was “inactive”.
With `O=C1O[C@@H]([C@@H](O)CO)[C@@H](O)[C@H]1O`, the Potency result in experiment [13], in [5], in [6], in [7], in experiment [8] and in [9] was “inactive” throughout. Moreover, the Potency result in experiment [10], in [16], in experiment [14], in [18], in [11] and in [12] was “inactive” in each case.
`C[C@@H]1C[C@H](OC(=O)c2ccccc2O)CC(C)(C)C1`: the Potency in experiment [1] was 12600 nM (active).
On to `CC[C@](C)(CN(C)C)OC(=O)c1ccccc1`, for which the Potency result in experiment [4], in experiment [13], in [5], in [7], in experiment [8] and in experiment [9] was “inactive” in each case. Moreover, the Potency entry in experiment [16], in [14], in experiment [11], in [12] and in experiment [17] was “inactive” each time.
On to `COc1ccc(OC)c([C@H](O)CNC(=O)CN)c1`, for which the Potency result in [4], in experiment [13], in experiment [5], in [6], in [7] and in experiment [8] was “inactive” each time. Besides, the Potency result in [9], in experiment [10], in [16], in [14], in experiment [18] and in experiment [11] was “inactive” in each case. Moreover, the Potency entry in [12] and in [17] was “inactive” in each case.
Consider `C#C[C@@]1(OC(C)=O)CC[C@@H]2[C@@H]3CCC4=C[C@@H](OC(C)=O)CC[C@H]4[C@H]3CC[C@]21C`, for which, in experiment [1], the Potency entry is “inactive”.

These data come from PubChem BioAssay (NCATS).
